# Reference: PMC5540273 (PLoS ONE, 2017)
# What was measured:
# Conditions in all cases: concentration: 1 μM, replicates: in singlicate; n = 1
# STK16 = tested on: STK16
# STK33 = tested on: STK33
# STK35 = tested on: STK35
# STK36 = tested on: STK36
# STK39 = tested on: STK39
# SYK = tested on: SYK
# SgK110 = tested on: SgK110
# TAK1 = tested on: T1, TAK1
# T1 construct: gene MAP3K7
# TAOK1 = tested on: TAOK1
# TAOK2 = tested on: TAOK2
# TAOK3 = tested on: TAOK3
# TBK1 = tested on: TBK1
# TEC = tested on: TEC
# TESK1 = tested on: TESK1
# TGFBR1 = tested on: TGFBR1
# TGFBR2 = tested on: TGFBR2
# TIE1 = tested on: TIE1
# TIE2 = tested on: T2, TIE2
# T2 construct: gene TEK
# TLK1 = tested on: TLK1
# TLK2 = tested on: TLK2
# 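Note: KINOMEscan kinase panel screen.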
SMILES,%Inh (STK16),%Inh (STK33),%Inh (STK35),%Inh (STK36),%Inh (STK39),%Inh (SYK),%Inh (SgK110),%Inh (TAK1),%Inh (TAOK1),%Inh (TAOK2),%Inh (TAOK3),%Inh (TBK1),%Inh (TEC),%Inh (TESK1),%Inh (TGFBR1),%Inh (TGFBR2),%Inh (TIE1),%Inh (TIE2),%Inh (TLK1),%Inh (TLK2)
Cl.NC(=O)c1cccc(Nc2nccc(Nc3ccc(Oc4cccc(Cl)c4)c(Cl)c3)n2)c1 [GW659008],38%,0%,0%,0%,12%,1%,0%,0%,0%,0%,0%,7%,10%,40%,0%,12%,12%,1%,0%,0%
COc1ccc(CNC(=O)NC2CCN(c3ccnc(Nc4cc(OC)c(OC)c(OC)c4)n3)C2)cc1 (stereo not drawn) [GSK1379748],54%,0%,0%,0%,1%,21%,0%,0%,0%,0%,0%,15%,0%,2%,0%,0%,20%,0%,9%,0%
Nc1nc(-c2nccs2)c(-c2ccnc3ccccc23)s1 [GW693542],32%,0%,0%,0%,10%,24%,13%,0%,0%,0%,0%,5%,16%,26%,27%,55%,26%,0%,0%,0%
Cc1c(Cn2ccn3c(=O)cc(N4CCOCC4)nc23)cccc1C(F)(F)F [GSK2289044],13%,0%,0%,19%,13%,15%,0%,0%,0%,0%,0%,7%,0%,17%,0%,0%,10%,0%,0%,0%
Fc1cc(Cl)ccc1Nc1ccnc2cc(-c3ccc(CN4CCCCC4)o3)ccc12 [GW560116],1%,0%,0%,0%,0%,0%,0%,0%,0%,0%,0%,14%,5%,19%,0%,0%,0%,0%,0%,0%
COc1ccc(Nc2nccc(-c3cccc(NC(=O)c4cc5cc(F)ccc5[nH]4)c3)n2)cc1 [GSK1229782],22%,5%,0%,0%,4%,49%,0%,64%,2%,0%,0%,24%,19%,34%,17%,10%,0%,17%,4%,0%
Cn1cncc1-c1ccc2ncnc(Nc3ccc(OCc4ccccc4)cc3)c2c1 [GW320571],5%,20%,10%,0%,7%,0%,0%,0%,0%,0%,0%,0%,6%,11%,5%,29%,30%,0%,4%,0%
CC(C)(C)c1ccc(C(=O)Nc2cn3cc(Cl)ccc3n2)cc1,0%,0%,0%,0%,0%,17%,0%,0%,0%,10%,0%,0%,0%,0%,0%,0%,0%,13%,23%,0%
Fc1cc(Cl)ccc1Nc1ccnc2cc(I)ccc12 [GW551191],9%,0%,57%,0%,15%,0%,4%,0%,0%,0%,0%,11%,22%,12%,17%,50%,0%,0%,21%,0%
O=C(Nc1n[nH]c2nc(-c3nccs3)c(Br)cc12)C1CC1 [SB-742251],61%,0%,0%,1%,21%,0%,4%,0%,0%,0%,0%,0%,14%,36%,15%,0%,0%,8%,0%,0%
CS(=O)(=O)c1ccc(-c2nc3n(c2-c2ccncc2)CCC3)cc1 [SKF-105942],96.8%,0%,0%,0%,0%,11%,0%,0%,0%,0%,0%,27%,7%,1%,15%,0%,8%,0%,0%,0%
CC(C)(C)c1ccc(C(=O)Nc2cn3cc(-c4cccnc4)ccc3n2)cc1,27%,6%,0%,4%,0%,0%,0%,11%,0%,2%,0%,40%,10%,4%,1%,7%,4%,27%,46%,5%
O=C1NC(=O)C(N2CCc3ccccc32)=C1c1ccccc1Cl [SB-373598],58%,9%,1%,22%,7%,48%,0%,7%,15%,100%,15%,19%,0%,27%,9%,10%,13%,6%,8%,4%
O=C(Nc1ccccc1)Nc1cccc(Oc2ccc3nccn3n2)c1,0%,1%,11%,0%,0%,12%,40%,0%,0%,0%,0%,10%,0%,0%,5%,9%,0%,92.4%,17%,0%
O=C(Nc1n[nH]c2nc(-c3nccs3)c(Br)cc12)C1CCCC1 [SB-742609],0%,0%,0%,0%,21%,20%,0%,0%,0%,0%,0%,0%,0%,43%,31%,0%,14%,0%,0%,0%
CC(=O)Nc1nc2cnc(Nc3cc(NC(=O)c4cccc(CCC#N)c4)ccc3C)nc2s1,17%,0%,0%,16%,0%,15%,13%,42%,0%,0%,0%,24%,10%,0%,0%,0%,0%,0%,0%,7%
COC(=O)c1c(-c2ccccc2)c2cc(OC)ccc2c(=O)n1Cc1ccccc1,3%,0%,3%,11%,0%,0%,0%,19%,0%,0%,0%,0%,14%,20%,17%,0%,3%,0%,23%,0%
Cc1ccccc1-n1cnc2c(N)ncnc21 [SKF-97510],21%,0%,0%,27%,0%,100%,0%,0%,0%,0%,0%,7%,9%,3%,0%,0%,0%,0%,81%,7%
Cl.Oc1ccc(-c2nc(-c3ccccc3)[nH]c2-c2ccncc2)cc1 [SB-428218],16%,0%,0%,0%,0%,24%,0%,0%,0%,0%,0%,18%,0%,36%,60%,7%,0%,0%,0%,0%
Nc1ncnc2[nH]c(-c3ccccc3)nc12 [AH5015],0%,0%,0%,4%,0%,10%,0%,0%,7%,0%,9%,10%,28%,30%,10%,9%,38%,0%,0%,0%
Cc1ccc(NC(=O)Nc2cc(C(C)(C)C)nn2-c2ccccc2)cc1 [GSK1014915],0%,0%,0%,0%,2%,28%,0%,0%,0%,0%,0%,0%,11%,13%,18%,1%,9%,0%,2%,0%
